According to the supplement of paper PMC12494721:
Counter-ions that a name gives are not always drawn.

Key:
Details in all cases: 20 µM; incubation time: 27 h, anaerobic, 37 °C;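 for the amine columns active = adjusted P below 0.05 in both replicates with a change the same way and a mean fold change under 0.8 or over 1.25; inactive = the rest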
[1] = system: Clostridium sporogenes DSM 1664; test: growth (OD595) fold change vs plate DMSO controls (fold change (ratio)); higher = more growth
Procedure, shortened: (§1)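 Absorbance at 595 nm was read after shaking the anaerobic mGAM cultures, which had grown in 96-well plates for 27 h at 37 °C. After blank subtraction and background correction against 20 µM compound solutions in water, a calibration factor of 5 gave OD values. Growth is the fold change against the median of the plate's DMSO controls. Values are the mean of 2 biological replicates, with fold changes above 1.5 set to NA.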

Escherichia coli IAI1 [2] = test: as above
Procedure, shortened: as §1

[3] = system: Klebsiella aerogenes DSM 30053; test: as above
Procedure, shortened: as §1

[4] = system: Ruminococcus gnavus DSM 108212; test: as above
Procedure, shortened: as §1

[5] = system: Klebsiella aerogenes DSM 30053; test: fold change of Histamine concentration vs plate DMSO controls (fold change (ratio)); higher = more amine produced, active = hit call of the paper (significant change in both replicates, either direction)
Procedure, shortened: (§2)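 Extracts of whole anaerobic mGAM cultures were analysed for amines by LC–triple-quadrupole MS with dynamic MRM and external calibration curves, with drift corrected within batch. Four gut strains were grown at 37 °C for 27 h in 80 µL wells with compounds at 20 µM final, sweeteners at 50 µM final. Each value expresses fold change over plate DMSO controls. The average of 2 biological replicates is shown.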

[6] = system: Clostridium sporogenes DSM 1664; test: fold change of Tryptamine concentration vs plate DMSO controls (fold change (ratio)); higher = more amine produced, active = hit call of the paper (significant change in both replicates, either direction)
Procedure, shortened: as §2

[7] = system: Ruminococcus gnavus DSM 108212; test: as above
Procedure, shortened: as §2

Escherichia coli IAI1 [8] = test: fold change of Putrescine concentration vs plate DMSO controls (fold change (ratio)); higher = more amine produced, active = hit call of the paper (significant change in both replicates, either direction)
Procedure, shortened: as §2

[9] = system: Klebsiella aerogenes DSM 30053; test: as above
Procedure, shortened: as §2

Escherichia coli IAI1 [10] = test: fold change of Cadaverine concentration vs plate DMSO controls (fold change (ratio)); higher = more amine produced, active = hit call of the paper (significant change in both replicates, either direction)
Procedure, shortened: as §2

[11] = system: Klebsiella aerogenes DSM 30053; test: as above
Procedure, shortened: as §2

[12] = system: Ruminococcus gnavus DSM 108212; test: fold change of 2-Phenylethylamine concentration vs plate DMSO controls (fold change (ratio)); higher = more amine produced, active = hit call of the paper (significant change in both replicates, either direction)
Procedure, shortened: as §2

SMILES | growth [1] | growth (Escherichia coli IAI1 [2]) | growth [3] | growth [4] | fold change of Histamine concentration [5] | fold change of Tryptamine concentration [6] | fold change of Tryptamine concentration [7] | fold change of Putrescine concentration (Escherichia coli IAI1 [8]) | fold change of Putrescine concentration [9] | fold change of Cadaverine concentration (Escherichia coli IAI1 [10]) | fold change of Cadaverine concentration [11] | fold change of 2-Phenylethylamine concentration [12]
CN(C)C(CSS(=O)(=O)O)CSS(=O)(=O)O | 1.11 | 0.998 | 0.99 | 0.931 | 1.01 (inactive) | 0.933 (inactive) | 1.02 (inactive) | 1.04 (inactive) | 0.999 (inactive) | 1.02 (inactive) | 0.988 (inactive) | 0.987 (inactive)
C#CCN(C)[C@H](C)Cc1ccccc1 [Selegiline hydrochloride] | 0.986 | 1.05 | 1.02 | 0.963 | 0.982 (inactive) | 1.11 (inactive) | 1.05 (inactive) | 1.07 (inactive) | 0.975 (inactive) | 1.03 (inactive) | 1.01 (inactive) | 1.06 (inactive)
CCC1(c2ccc(N)cc2)CCC(=O)NC1=O (configuration not stated) [Glutethimide, para-amino] | 0.956 | 1.01 | 0.979 | 1.14 | 1.12 (inactive) | 1.02 (inactive) | 1.04 (inactive) | 0.992 (inactive) | 1.02 (inactive) | 0.974 (inactive) | 0.993 (inactive) | 1 (inactive)
CCOP(=S)(OCC)Oc1cc(C)nc(C(C)C)n1 | 0.996 | 1.01 | 0.998 | 1.15 | 1.04 (inactive) | 1.03 (inactive) | 0.997 (inactive) | 1 (inactive) | 1 (inactive) | 1.01 (inactive) | 1 (inactive) | 1 (inactive)
CNC(=O)Oc1cccc(/N=C/N(C)C)c1 | 0.913 | 0.992 | 0.988 | 1.04 | 1.02 (inactive) | 1.04 (inactive) | 0.993 (inactive) | 0.96 (inactive) | 1 (inactive) | 1.02 (inactive) | 1 (inactive) | 0.934 (inactive)
CN1C(=O)CCS(=O)(=O)C1c1ccc(Cl)cc1 (configuration not stated) [Chlormezanone] | 1.13 | 0.97 | 1.02 | 0.846 | 1 (inactive) | 0.944 (inactive) | 1.05 (inactive) | 0.986 (inactive) | 1.01 (inactive) | 0.984 (inactive) | 1.01 (inactive) | 1.06 (inactive)
CC(=O)O[C@H]1CC[C@@]2(C)C(=CC[C@@H]3[C@@H]2CC[C@]2(C)C(=O)CC[C@@H]32)C1 [Dehydroisoandosterone 3-acetate] | 0.905 | 1.04 | 0.994 | 1.08 | 1.02 (inactive) | 0.937 (inactive) | 1.04 (inactive) | 1.08 (inactive) | 1.04 (inactive) | 1.01 (inactive) | 1.01 (inactive) | 1.04 (inactive)
CCOc1cc(Oc2ccc(C(F)(F)F)cc2Cl)ccc1[N+](=O)[O-] | 1.13 | 0.996 | 1 | 0.995 | 0.981 (inactive) | 1.06 (inactive) | 1.04 (inactive) | 0.953 (inactive) | 0.943 (inactive) | 0.933 (inactive) | 1.08 (inactive) | 1.05 (inactive)
Nc1ccncc1 [Dalfampridine] | 0.947 | 0.992 | 1.02 | 0.985 | 0.957 (inactive) | 1 (inactive) | 1 (inactive) | 0.968 (inactive) | 0.989 (inactive) | 0.957 (inactive) | 1 (inactive) | 0.991 (inactive)
CO/C=C(/C(=O)OC)c1ccccc1COc1cccc(C(F)(F)F)n1 | 1.04 | 1.03 | 1.05 | 0.952 | 0.977 (inactive) | 1.02 (inactive) | 0.996 (inactive) | 1.06 (inactive) | 1 (inactive) | 1 (inactive) | 1 (inactive) | 0.98 (inactive)
Cc1nnc(-c2ccccc2)c(=O)n1N | 0.969 | 1.05 | 0.993 | 1.01 | 1.04 (inactive) | 0.988 (inactive) | 1.04 (inactive) | 0.965 (inactive) | 1 (inactive) | 1.03 (inactive) | 0.972 (inactive) | 1.13 (inactive)
CC(Cc1ccccc1)NCCC(c1ccccc1)c1ccccc1 (configuration not stated) [Prenylamine lactate] | 1.01 | 0.997 | 1 | 1.45 | 0.979 (inactive) | 0.96 (inactive) | 0.913 (inactive) | 1.37 (inactive) | 0.961 (inactive) | 0.657 (active) | 0.987 (inactive) | 0.983 (inactive)
CCCSP(=O)(OCC)Oc1ccc(Br)cc1Cl (configuration not stated) | 0.919 | 0.968 | 1.03 | 0.964 | 1.01 (inactive) | 1.03 (inactive) | 0.941 (inactive) | 1 (inactive) | 1.02 (inactive) | 1.03 (inactive) | 0.995 (inactive) | 0.9 (inactive)
COc1ccc(-c2ccccc2)cc1NNC(=O)OC(C)C | 1.14 | 0.997 | 1 | 1.12 | 0.998 (inactive) | 0.997 (inactive) | 0.968 (inactive) | 0.991 (inactive) | 1 (inactive) | 1.03 (inactive) | 0.984 (inactive) | 0.922 (inactive)
CO[C@]12C[C@@H](COC(=O)c3cncc(Br)c3)CN(C)[C@@H]1Cc1cn(C)c3cccc2c13 [Nicergoline] | 0.937 | 1 | 1.03 | 0.96 | 0.955 (inactive) | 0.994 (inactive) | 0.968 (inactive) | 0.98 (inactive) | 0.99 (inactive) | 0.908 (inactive) | 1.02 (inactive) | 0.888 (inactive)
C1CCc2nnnn2CC1 [Pentylenetetrazole] | 1.14 | 0.976 | 1 | 0.873 | 0.957 (inactive) | 0.963 (inactive) | 0.836 (inactive) | 0.994 (inactive) | 0.975 (inactive) | 1.01 (inactive) | 0.998 (inactive) | 0.876 (inactive)
CN(C)[C@@H]1C(=O)C(C(N)=O)=C(O)[C@@]2(O)C(=O)C3=C(O)c4c(O)ccc(Cl)c4[C@@](C)(O)[C@H]3C[C@@H]12 [Chlortetracycline hydrochloride] | 0.00816 | 0.064 | 0.0706 | 0.431 | 0.0679 (active) | 0.0172 (active) | 0.302 (active) | 0.253 (active) | 0.47 (inactive) | 0.146 (active) | 0.483 (inactive) | 0.271 (active)
CC(=O)[C@H]1CC[C@H]2[C@@H]3CC[C@H]4C[C@H](O)CC[C@]4(C)[C@H]3C(=O)C[C@]12C [Alfaxalone] | 1.12 | 1.03 | 1.02 | 1.13 | 1.06 (inactive) | 0.957 (inactive) | 0.959 (inactive) | 0.994 (inactive) | 1.06 (inactive) | 1 (inactive) | 1.02 (inactive) | 0.913 (inactive)
O=C(CCCN1CCC2(CC1)C(=O)NCN2c1ccccc1)c1ccc(F)cc1 [Spiperone] | 0.864 | 0.96 | 0.968 | 0.921 | 1.01 (inactive) | 0.991 (inactive) | 1.01 (inactive) | 1.02 (inactive) | 1.01 (inactive) | 1.01 (inactive) | 0.998 (inactive) | 1.04 (inactive)
CCC(COC(=O)c1cc(OC)c(OC)c(OC)c1)(c1ccccc1)N(C)C (configuration not stated) [Trimebutine] | 0.842 | 0.979 | 0.999 | 0.868 | 0.944 (inactive) | 0.936 (inactive) | 1.06 (inactive) | 0.928 (inactive) | 1.01 (inactive) | 0.997 (inactive) | 1.01 (inactive) | 1.04 (inactive)
CCC1(C)CC(=O)NC(=O)C1 [Bemegride] | 1.08 | 1.06 | 1.04 | 0.973 | 0.98 (inactive) | 1.04 (inactive) | 1.03 (inactive) | 0.985 (inactive) | 0.981 (inactive) | 0.986 (inactive) | 0.991 (inactive) | 1.03 (inactive)
CC(CCc1ccccc1)NC(C)C(O)c1ccc(O)cc1 (configuration not stated) [Nylidrin] | 0.853 | 1.13 | 1.21 | 1 | 1 (inactive) | 0.986 (inactive) | 0.929 (inactive) | 1.03 (inactive) | 1.05 (inactive) | 0.961 (inactive) | 1.02 (inactive) | 0.902 (inactive)
CCC(C)(c1ccc(O)cc1)c1ccc(O)cc1 [Bisphenol B] | 1.05 | 1.04 | 0.977 | 1.02 | 1.06 (inactive) | 1.04 (inactive) | 0.962 (inactive) | 0.976 (inactive) | 0.994 (inactive) | 1 (inactive) | 0.98 (inactive) | 0.974 (inactive)
c1cc2c3c(cccc3c1)CC2 [Acenaphthene] | 1.04 | 1.01 | 0.974 | 0.995 | 1.04 (inactive) | 0.986 (inactive) | 1.01 (inactive) | 1.02 (inactive) | 1.02 (inactive) | 1.03 (inactive) | 0.982 (inactive) | 1.05 (inactive)
COCC(C)N(C(=O)CCl)c1c(C)csc1C (configuration not stated) | 1.06 | 1.02 | 1.03 | 0.986 | 0.989 (inactive) | 1.02 (inactive) | 0.991 (inactive) | 1.01 (inactive) | 1.01 (inactive) | 0.953 (inactive) | 1.04 (inactive) | 0.941 (inactive)
CC(=O)O[C@H]1C[C@H](O[C@H]2[C@@H](O)C[C@H](O[C@H]3[C@@H](O)C[C@H](O[C@H]4CC[C@@]5(C)[C@H](CC[C@@H]6[C@@H]5C[C@@H](O)[C@]5(C)[C@@H](C7=CC(=O)OC7)CC[C@]65O)C4)O[C@@H]3C)O[C@@H]2C)O[C@H](C)[C@H]1O[C@@H]1O[C@H](CO)[C@@H](O)[C@H](O)[C@H]1O [Lanatoside C] | 1.01 | 0.957 | 0.998 | 1.12 | 0.992 (inactive) | 0.962 (inactive) | 1.07 (inactive) | 1.09 (inactive) | 0.991 (inactive) | 1.02 (inactive) | 0.996 (inactive) | 1.1 (inactive)
